# Screening results (PubChem BioAssay)
# MBD2 inh – inhibitors of MBD2 binding to methylated DNA, primary screen, biochemical, TR-FRET, DNA-binding domain, human | MBD2 binding to methylated oligonucleotide | 370,000 compounds, 0.31% hits | Methyl-CpG-binding domain protein 2 (Homo sapiens), Q9UBB5 | inhibition, % at 4.4 µM; in the data active = inhibition above about 13%
# Target sequence (Q9UBB5 whole entry, looked up, the tested form may be a part): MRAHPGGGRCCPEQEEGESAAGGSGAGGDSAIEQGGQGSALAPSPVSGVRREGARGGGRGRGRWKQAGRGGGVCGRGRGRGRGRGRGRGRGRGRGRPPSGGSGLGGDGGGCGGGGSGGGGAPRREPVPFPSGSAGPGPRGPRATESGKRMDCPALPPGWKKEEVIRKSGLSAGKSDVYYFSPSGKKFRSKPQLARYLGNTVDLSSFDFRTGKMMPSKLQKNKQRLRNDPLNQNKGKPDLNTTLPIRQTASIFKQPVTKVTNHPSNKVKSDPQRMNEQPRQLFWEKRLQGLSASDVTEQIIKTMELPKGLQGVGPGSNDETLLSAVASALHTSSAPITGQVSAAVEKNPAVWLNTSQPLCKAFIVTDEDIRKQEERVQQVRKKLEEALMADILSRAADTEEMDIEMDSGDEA
# UHRF1 MBD2 ctr – UHRF1 methylated DNA binding inhibitors, primary screen, counter-screen for MBD2 inhibitor project, biochemical, TR-FRET, human UHRF1, single concentration | E3 ubiquitin-protein ligase UHRF1 (Homo sapiens), Q96T88 | UHRF1 binding to methylated oligo | inhibition, % at 4.4 µM | 370,000 compounds, 0.75% hits | AID 687016, 2013; in the data active = inhibition above about 21%;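 note: UHRF1 SRA domain binding a hemimethylated CpG hairpin DNA probe; 0% = median of test compound wells and 100% = reference inhibitor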
# UBC13 inh – UBC13 polyubiquitin chain formation inhibitors, primary screen, biochemical, TR-FRET, uHTS | inhibition, % at 20 µM | 330,000 compounds, 0.47% hits | AID 485273, 2010; in the data active = inhibition above about 45%, passing the limit was not always enough; inconclusive = no clear call, values can overlap the other calls
# Target sequence (P61088 whole entry, looked up): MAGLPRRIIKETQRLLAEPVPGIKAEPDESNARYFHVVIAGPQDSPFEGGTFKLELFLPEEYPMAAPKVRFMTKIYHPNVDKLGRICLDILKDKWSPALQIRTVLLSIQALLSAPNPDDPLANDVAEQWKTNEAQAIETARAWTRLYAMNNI
# Neddylation inh – inhibitors of cullin neddylation, primary screen, biochemical, TR-FRET, uHTS, NAE and Ubc12; NEDD8-conjugating enzyme Ubc12 (Homo sapiens) + NEDD8-activating enzyme E1 regulatory …; calls only at 25 µM; 360,000 compounds, 0.58% hits; AID 651699, 2012; in the data active = inhibition above about 36%
# Numbers without * were called inactive; i = inactive; ? = inconclusive; . = not tested or not shown; + = active, no number. Shown are actives, neighbours in structure and some others; about 1.8% of the full set was active somewhere.
SMILES,MBD2 inh,UHRF1 MBD2 ctr,UBC13 inh,Neddylation inh
COc1ccc(N2CC(C(=O)Nc3ncccc3C)CC2=O)cc1 (centres undefined),2,27*,-1,i
CCC(C)N(C(=O)COc1ccc(Cl)c2cccnc12)C1CCS(=O)(=O)C1 (centres undefined),-7,1,55*,i
CO/N=C/C(=N\Nc1ccccc1)C(=O)c1ccccc1,-3,-3,-6,i
O=C(NN=C1CCCCCC1)c1c[nH]c2ccccc12,4,-5,6,i
CCC(=O)Nc1ccc(N2CCOCC2)c(S(=O)(=O)Nc2ccc(Cl)cc2)c1,-2,45*,3,i
O=C(COC(=O)Cc1cccc2ccccc12)Nc1ccccc1-c1ccccc1,0,-2,10,i
CC(C)(C)c1nnc(NC(=O)CS(=O)(=O)Cc2ccccc2)s1,5,-1,0,i
COc1ccc2nc(-c3ccccn3)[nH]c2c1,-5,0,-4,+
CCNc1oc(/C=C/c2ccc(OCC)cc2)nc1C#N,3,2,0,+
CCOc1ccccc1N(CC(=O)N(C)Cc1ccccc1)S(=O)(=O)c1ccccc1,7,23*,2,i
COc1ccccc1CNC(=O)COc1ccc(S(=O)(=O)N2CCOCC2)cc1,1,0,-12,i
O=C(CCN1C(=O)C2C3C=CC(C3)C2C1=O)NCc1cccnc1 (centres undefined),7,22*,-8,i
C=CCN1C(=O)/C(=C/C(=O)OC)S/C1=N\NC(=O)c1ccccc1,0,4,-4,i
N#C/C(=C\c1cn(Cc2ccc(C#N)cc2)c2ccccc12)C(=O)NCc1cccs1,5,2,-3,+
CC(=C/C(=O)O)/C=C/c1ccc(Cl)o1,8,32*,-12,i
OCCNc1ncnc2c1ncn2[C@H]1CN(Cc2cccs2)C[C@@H](CO)O1,2,26*,.,i
Nc1ncnc2c1CN(Cc1ccccc1)CC2,-5,-3,.,i
CC1CN(C2CCN(S(=O)(=O)c3ccc(F)cc3)CC2)CC(C)O1 (centres undefined),0,21*,7,i
COCCNC(=O)COc1ncnc2ccc(Br)cc12,4,1,5,i
Cc1c(C(=O)N/N=C/c2ccc(-c3ccccc3[N+](=O)[O-])o2)sc(N)c1C#N,-5,-5,.,i
COc1ccc(CCNC(=O)c2cnn3ccccc23)c(OC)c1OC,-1,-1,8,i
CC1CCN(S(=O)(=O)c2ccc(NC(=O)N3c4ccccc4Sc4ccccc43)cc2)CC1,3,2,-11,i
O=C1c2ccccc2NC2(CCCC2)N1O,2,80*,13,i
CCCn1c(SCC(=O)c2cc(C)n(-c3ccc4c(c3)OCO4)c2C)n[nH]c1=O,2,-1,0,i
COc1cc(F)ccc1-c1cc(C(=O)Nc2ccc(C)c(NS(C)(=O)=O)c2)[nH]n1,-3,-1,.,i
SMILES,MBD2 inh,UHRF1 MBD2 ctr,UBC13 inh,Neddylation inh
CCOC(=O)c1c(NC(=O)C2CCCO2)sc(C(N)=O)c1C (centres undefined),-4,-2,16,i
CC1(C)CC(NC(=O)COc2ccc3c4c(c(=O)oc3c2)CCCC4)CC(C)(C)N1,-2,-6,16,+
Cn1c(=O)c(Cc2ccccc2)c(O)c2ccccc21,0,6,18,i
CC(Sc1nccn1C)C(=O)NC1(C#N)CCCCC1 (centres undefined),0,0,6,i
CC(=O)c1ccc(-c2ccc(C(=O)NC3CC(C)(C)NC(C)(C)C3)o2)cc1,-3,-2,19,+
Cc1ccc(CNC(=O)c2ccc(N3CCC4(CC3)CC(c3ccccc3)=NO4)c([N+](=O)[O-])c2)cc1,4,22*,-35,i
Cc1ccccc1N(C(=O)c1csnn1)C(C(=O)NC(C)(C)C)c1cccs1 (centres undefined),1,1,2,i
Nc1nc(N)nc(-c2ccc(Cl)cc2)n1,1,-1,6,i
COCCN1C(=S)N[C@@H](c2cccc(F)c2)C(C(=O)OC)=C1C,.,.,86*,.
Cc1ccn2cc(C(=O)Nc3ccc4c(c3)OCCO4)nc2c1,2,-2,-1,i
CN(CCC#N)C(=O)COC(=O)c1c2c(nc3ccccc13)/C(=C/c1ccco1)CC2,64*,86*,.,i
N#C/C(=C\c1ccncc1)c1nc2c(s1)CCCC2,0,-2,10,+
Cc1ccc(-c2nnc(SCC(=O)NC3CCCc4ccccc43)n2N)cc1 (centres undefined),-5,0,0,i
COc1ccccc1/C=N/NC(=O)c1ccccc1NS(=O)(=O)c1ccc(C)cc1,0,2,-2,+
